The source made the active and inactive calls.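 Rule for the calls, unless noted: active = visually confirmed hit in the image check and inhibition above 20%; inconclusive = visually confirmed hit but inhibition not above 20%; inactive = no visual hit in the image check.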
Legend:
[1] = inhibitors of TNFa-induced NFkB p65 translocation, primary screen, imaging, HUVEC, MLSMR starter and 10KST1 sets (AID 438;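 active = inhibition above 20% together with a positive visual image hit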;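 note: compound added about 3h40 before a 20 min TNFalpha stimulation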;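 for inhibition: signal is the nuclear over cytoplasmic p65 intensity ratio per well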); conditions: HUVEC TNFa-induced p65 nuclear translocation; cell count: measured here: nuclei count (cytotoxicity indicator), at 2.08 µM; inhibition: at 2 µM, stronger effect = higher value, 0% TNFa-plus-vehicle, 100% no-TNFa wells
[2] = inhibitors of mutant huntingtin aggregation, primary screen, imaging, exon1htt(103Q)mCFP cells, high-content imaging (AID 483;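 active = visual image review flags a hit and inhibition of aggregation exceeds 20%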;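 note: compound exposure lasted 3 days before fixation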;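 for nuclei count: percent of the per-plate median nuclei count of sample wells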); conditions: exon1htt(103Q)mCFP cell line, aggregate imaging, at 2 µM; inhibition of aggregation: stronger effect = higher value; nuclei count: measured here: cell count, toxicity
[3] = inhibitors of E-selectin induction by TNFa, primary screen, imaging, HUVEC, immunofluorescence, MLSMR starter and 10KST1 sets (AID 487); conditions: HUVEC TNFalpha-induced E-selectin immunofluorescence imaging, at 2 µM; inhibition: stronger effect = higher value; nuclei count: measured here: cell number, toxicity;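 for inhibition: signal is fraction of cell area covered by stained E-selectin grains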;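 for nuclei count: 100% = median nuclei count of all wells on the same plate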
[4] = molecular target: Voltage-gated potassium channel subunit beta-2 (Rattus norvegicus) (UniProt P62483); assay: KvBeta enzyme negative modulators, primary screen, biochemical, NADPH fluorescence (AID 622;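 active = fluorescence slope higher than the sample average by over 3 SD, cut at about -0.22 in these data, passing the limit was not always enough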;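 note: slope of raw intensity against log time taken from 70 to 1610 s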); conditions: recombinant KvBeta, 4-cyanobenzaldehyde reduction, at 10 µM, stronger effect = higher value
Sequence of Voltage-gated potassium channel subunit beta-2 (Rattus norvegicus) (P62483 whole entry, looked up): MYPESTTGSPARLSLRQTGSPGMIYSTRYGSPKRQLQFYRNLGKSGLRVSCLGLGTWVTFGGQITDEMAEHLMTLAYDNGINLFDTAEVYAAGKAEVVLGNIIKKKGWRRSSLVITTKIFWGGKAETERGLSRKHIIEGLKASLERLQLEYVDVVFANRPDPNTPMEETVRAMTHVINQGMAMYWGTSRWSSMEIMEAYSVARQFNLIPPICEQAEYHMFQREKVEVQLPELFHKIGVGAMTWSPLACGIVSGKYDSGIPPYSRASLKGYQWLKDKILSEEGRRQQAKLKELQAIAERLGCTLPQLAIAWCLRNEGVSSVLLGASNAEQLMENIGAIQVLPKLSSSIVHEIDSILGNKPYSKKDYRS

[5] = molecular target: Voltage-gated potassium channel subunit beta-2 (Rattus norvegicus) (UniProt P62483); assay: KvBeta positive modulators, primary screen, biochemical, NADPH fluorescence (AID 623;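 active = NADPH fluorescence slope more negative than the mean of all samples by about 3 SD, 99.7% confidence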;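 note: fluorescence intensity change per second fitted from 20 to 320 s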); conditions: Recombinant KvBeta, NADPH fluorescence decrease slope, 10 min; at 10 µM; stronger effect = lower value
[6] = molecular target: Alpha-2C adrenergic receptor (Homo sapiens) (UniProt P18825); assay: modulators of alpha2C/GIRK thallium flux, primary screen, cell-based, HEK293 alpha2C/GIRK1/2 (AID 624;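 active = fluorescence slope after compound addition differing from the mean of all screened samples at 99.7% confidence, in either direction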;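 note: slope of fluorescence ratio to pre-addition baseline per second over 15 to 24 s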); conditions: thallium flux BTC fluorescence, at 10 µM, actives lie on both sides
Sequence of Alpha-2C adrenergic receptor (Homo sapiens) (P18825 whole entry, looked up): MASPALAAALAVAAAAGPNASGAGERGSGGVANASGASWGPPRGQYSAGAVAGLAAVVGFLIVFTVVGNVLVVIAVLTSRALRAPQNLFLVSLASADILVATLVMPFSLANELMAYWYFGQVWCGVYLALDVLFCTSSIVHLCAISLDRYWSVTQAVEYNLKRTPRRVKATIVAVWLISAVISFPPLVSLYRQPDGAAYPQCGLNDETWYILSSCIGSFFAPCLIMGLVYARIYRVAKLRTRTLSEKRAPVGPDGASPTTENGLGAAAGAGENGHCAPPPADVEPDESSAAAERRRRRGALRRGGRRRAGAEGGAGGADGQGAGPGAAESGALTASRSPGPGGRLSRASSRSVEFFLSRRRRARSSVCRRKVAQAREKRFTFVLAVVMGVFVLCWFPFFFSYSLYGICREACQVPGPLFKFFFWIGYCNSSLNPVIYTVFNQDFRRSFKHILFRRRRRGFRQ

[7] = inhibitors of Sendai virus-induced IRF3 signaling, primary screen, TLR/RLR signaling modifier project, cell-based, Sendai virus stimulus, luciferase, 10K MLSCN set (AID 602276;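 active = inhibition at or above 50% at 10 µM; inactive = inhibition below 50%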;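 note: firefly luciferase from ISG56 promoter only with Renilla not read in this screen; 0% = Sendai virus plus DMSO and 100% = medium plus DMSO without virus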); conditions: HEK293 RL24 IRF3 luciferase reporter, at 10 µM, stronger effect = higher value
[8] = inhibitors of poly I:C-induced TLR3 signaling, primary screen, cell-based, poly I:C stimulus, luciferase, 10K MLSCN set (AID 602277;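 active = inhibition of the reporter signal at or above 50%; inactive = inhibition below 50%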); conditions: HEK293-TLR3 RL24 IRF3 luciferase reporter, at 10 µM, stronger effect = higher value

Compound	cell count [1]	inhibition [1]	inhibition of aggregation [2]	nuclei count [2]	inhibition [3]	nuclei count [3]	fluorescence slope [4]	NADPH fluorescence slope [5]	slope [6]	inhibition [7]	inhibition [8]
Cc1nc(SCC(=O)Nc2cc(C)on2)c2c3c(sc2n1)CCCC3	461	2.5% (inactive)	-13.2% (inactive)	93.7%	-33.9% (inactive)	110%	-0.579 (inactive)	-5.9e-05 (inactive)	0.00594 (inactive)	6.61% (inactive)	11.9% (inactive)
COc1ccccc1C1CC(c2ccc(C)cc2)Nc2ncnn21 (centres undefined)	332	0.7% (inactive)	-31.6% (inactive)	109%	-37.9% (inactive)	119%	-0.425 (inactive)	4.9e-05 (inactive)	0.00745 (inactive)	-7.75% (inactive)	-0.278% (inactive)
COc1ccc(C)cc1NC(=O)C1CCN(S(=O)(=O)c2cccc3cccnc23)CC1	539	-6.5% (inactive)	13.2% (inactive)	76.6%	-6.8% (inactive)	106%	-0.535 (inactive)	-4.1e-05 (inactive)	0.00559 (inactive)	14.3% (inactive)	30.4% (inactive)
O=c1[nH]c(/C(=N\O)c2ccccc2)no1	462	2% (inactive)	-5% (inactive)	109%	-11.8% (inactive)	111%	-0.421 (inactive)	-0.000106 (inactive)	0.00496 (inactive)	7.11% (inactive)	24.8% (inactive)
COc1cccc(C(=O)OCn2nnc3ccccc3c2=O)c1OC	750	-25% (inactive)	21% (inactive)	99.5%	-17.8% (inactive)	103%	-0.441 (inactive)	-2.9e-05 (inactive)	0.00547 (inactive)	11.8% (inactive)	28.8% (inactive)
C=CCN=C1SCC(=O)N1S(=O)(=O)c1ccc(C)cc1	342	-0.2% (inactive)	3.3% (inactive)	91.1%	-135% (inactive)	124%	-0.364 (inactive)	-6.1e-05 (inactive)	0.00404 (inactive)	5.91% (inactive)	11.1% (inactive)
CCCSc1nc(N)c(C#N)c(-c2ccc(C)cc2)c1C#N	683	10.1% (inactive)	-10.3% (inactive)	104%	-31.9% (inactive)	141%	-0.382 (inactive)	-6.2e-05 (inactive)	0.00536 (inactive)	3.6% (inactive)	9.67% (inactive)
COc1ccc(OC)c(-c2nnc(SCC(=O)NC3CCCCC3)o2)c1	738	2.1% (inactive)	13.9% (inactive)	97.8%	-24.5% (inactive)	114%	-0.574 (inactive)	-1.4e-05 (inactive)	0.00689 (inactive)	-17.4% (inactive)	0.755% (inactive)
CCCCn1c(=O)[nH]c(=O)c2c1nc(COc1ccc(C#N)cc1)n2CCC	337	3.4% (inactive)	-40.4% (inactive)	97.4%	32.8% (inactive)	110%	-0.538 (inactive)	6.8e-06 (inactive)	0.00653 (inactive)	10.1% (inactive)	30.2% (inactive)
O=C(CSc1ncnc2c1oc1ccccc12)Nc1ccccc1F	613	-13.5% (inactive)	-13.9% (inactive)	107%	-10.1% (inactive)	116%	-0.549 (inactive)	3.9e-06 (inactive)	0.00808 (inactive)	1.97% (inactive)	16.6% (inactive)
COc1cc2c(cc1OC)C(C)N(C(=O)c1cc3n(n1)C(C(F)(F)F)CC(c1ccco1)N3)CC2 (centres undefined)	591	9.6% (inactive)	-0.8% (inactive)	97.6%	-22% (inactive)	96.6%	-0.613 (inactive)	1.3e-05 (inactive)	0.00369 (inactive)	25.6% (inactive)	19.1% (inactive)
O=C1CCn2nc(-c3ccc(Cl)cc3)cc2N1	557	-0.5% (inactive)	-106% (inactive)	1.2%	-66.1% (inactive)	118%	-0.601 (inactive)	-3.8e-05 (inactive)	0.00658 (inactive)	-20.1% (inactive)	-53% (inactive)
COc1ccc(Nc2ncnc3c2cnn3-c2ccccc2)cc1OC	761	-15.1% (inactive)	-26.1% (inactive)	84.3%	-10% (inactive)	103%	-0.366 (inactive)	1.2e-05 (inactive)	0.00554 (inactive)	-10.2% (inactive)	-29.8% (inactive)
CCOc1ccc(OCCCCN(C)C)cc1	386	1.8% (inactive)	5.3% (inactive)	110%	-111% (inactive)	104%	-0.299 (inactive)	-6.7e-06 (inactive)	0.00564 (inactive)	8.3% (inactive)	27.7% (inactive)

— PubChem BioAssay
